Compounds with a hit are over-represented: about 7% of the library has one in this group of screens.
ATXN2 expr inh: reduces ATXN2 reporter expression in HEK-293 cells. AID 1745845. HEK-293 ATXN2-luciferase reporter, luminescence, 24 h. Potency, µM (doses to about 57 µM), for inactives: at the highest dose activity change, negative = inhibition, most hits filed as inhibitors. 0.72% of 360,000 active; note: potency is the fitted concentration of half-maximal effect; % is set by controls: 0 for no effect and ±100 for the full control effect; nearly all actives have a fitted effect of over 55% in size
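ATXN2-luciferase reporter cells (luciferase flanked by upstream and downstream ATXN2 gene portions) were treated 24 h at 37 °C with compounds at up to 57 uM. SteadyGlo luminescence gave expression; GF-AFC fluorescence gave viability.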
DRD3 agonist: activates the human D3 dopamine receptor; P35462; D3R DiscoveRx beta-arrestin cells, luminescence, 90 min; max activation, %; 0.58% of 410,000 active; in the data active = max activation above about 30%; note: 0% is about no effect
Target sequence (P35462 whole entry, looked up): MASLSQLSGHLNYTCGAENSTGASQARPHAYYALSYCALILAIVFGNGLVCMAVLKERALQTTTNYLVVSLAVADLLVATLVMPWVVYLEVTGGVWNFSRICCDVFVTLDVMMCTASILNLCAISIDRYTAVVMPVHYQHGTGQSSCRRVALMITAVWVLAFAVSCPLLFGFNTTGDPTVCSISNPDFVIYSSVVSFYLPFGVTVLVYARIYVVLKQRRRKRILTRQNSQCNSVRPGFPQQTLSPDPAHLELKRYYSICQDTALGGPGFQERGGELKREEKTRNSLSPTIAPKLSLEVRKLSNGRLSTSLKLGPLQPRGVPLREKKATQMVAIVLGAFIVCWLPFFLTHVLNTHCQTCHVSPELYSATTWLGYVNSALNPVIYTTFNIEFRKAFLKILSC
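Cells at 1500/well, incubated overnight, then treated with pinned compounds (dopamine as control) for 90 min at 37 degrees C. DiscoveRx reagent added for 30 - 60 minutes at room temperature; luminescence read.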
D3 antag: blocks the human D3 dopamine receptor; P35462; D3R cells, DiscoveRx beta-arrestin luminescence, antagonist mode; hits give low values; max response, negative = inhibition, %; 2.5% of 360,000 active; AID 652054; in the data active = max response below about -50%; inconclusive = no clear call, values can overlap the other calls; note: % is set by controls: 0 for no effect and ±100 for the full control effect
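Cells expressing the human receptor were seeded at 1500 cells/well, incubated overnight at 37 degrees C in 5% CO2, then exposed to library compounds with dopamine controls for 90 minutes at 37 degrees C before luminescent detection.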
IL-1B inflam inh: inhibitors of inflammasome signaling (IL-1 beta secretion); THP-1 LPS/ATP IL-1B secretion, AlphaLISA, 16 h; hits give low values; activity change, % at 57.5 µM; 4.7% of 360,000 active; AID 743279; in the data active = activity change below about -50%; inconclusive = mostly about -30% to -49%; note: % is set by controls: 0 for no effect and ±100 for the full control effect
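THP-1 cells pretreated 1 hr with compounds (up to 57.5 uM final), then stimulated with LPS (250 ng/mL final) plus ATP (1.25 mM final); secreted IL-1B measured by AlphaLISA after 16 hr, decreased signal indicating inhibition.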
Integrin act MD: activates integrin-mediated alleviation for muscular dystrophy. alpha7betagal myoblasts, beta-gal FDG fluorescence, 48 h. Potency, µM (titrated, usually from 38.3 µM), for inactives: at the highest dose activation, hits mostly activators. 0.064% of 350,000 active. AID 624291;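 note: potency is the fitted concentration of half-maximal effect; 100% = response of the positive control SU9516; nearly all actives have a fitted effect of over 60% in size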
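Alpha7betagal+/- myoblasts (passage 13) were plated 16-24 hr, then exposed to compounds (1:260 dilution of DMSO stock) for 48 hours at 37C. After MPER lysis, β-galactosidase reporter activity was read as FDG fluorescence (ex 480/em 540) after 30 minutes.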
ATXN viability: reduces viability in counter-screen for ATXN expression inhibitors; AID 651635; S2 cells (HEK-293 line with an ATXN2-luciferase reporter) viability, CellTiter-Fluor protease fluorescence, 24 h; Potency, µM (highest dose often 56.7 µM), usual class: cytotoxic; 0.49% of 400,000 active; note: potency is the fitted concentration of half-maximal effect; nearly all actives have a fitted effect of over 40% in size
* hit, by the source's call; i = inactive; ? = inconclusive; nt = no result shown; [ ] = another dose, or the depositor's remark. Unless noted, calls come from the whole dose curve; as a rule, active = well fitted curve in the direction sought with a large enough effect; inconclusive = small, poorly fitted or top-dose-only effect, or another doubt; inactive = no such curve, though single readings can be large; an effect the other way counts as inactive or inconclusive.

SMILES | ATXN2 expr inh | DRD3 agonist | D3 antag | IL-1B inflam inh | Integrin act MD | ATXN viability
CCCOc1cccc(-c2cc(C(=O)N/N=C/c3ccccn3)c3ccccc3n2)c1 | 7.1µM* | -27 | ? | -98* | -50% | ?
O=C(CN1CCN(c2ncccn2)CC1)N1CCc2ccccc21 | 9% | -21 | -82* | -2 | -3% | i
CCc1ccc(NC(=O)NCCN2CCc3ccccc3C2)cc1 | 30% | -12 | -69* | -11 | -15% | i
COc1ccc(S(=O)(=O)N2CCCC(C(=O)NCc3ccncc3)C2)cc1Cl (stereo not given) | -4% | -1 | -71* | 19 | 2% | i
C=CCC[C@H](Cc1ccc(F)cc1)C(=O)OC[C@H](Cc1c[nH]c2ccccc12)NC(=O)[C@H](CC=C)CC(=O)N(CCO)Cc1ccccc1 | ? | -6 | 0 | ? | -1% | 32µM*
CC(=O)N(Cc1ccc(F)cc1)C1=C(NCc2ccccc2)C(=O)c2ccccc2C1=O | 11µM* | -3 | -19 | -93* | -70% | 22µM*
c1ccc(CN2CCC(N3CCC(N4CCCCCC4)CC3)CC2)cc1 | -20% | 3 | -23 | -22 | -52% | ?
O=C1CN(C(=O)COC(=O)c2ccccc2Br)c2ccccc2N1 | -2% | -17 | -55* | -7 | 6% | i
CCSc1ccc(-c2nn(-c3ccccc3)cc2/C=C(/C#N)C(=O)NCCCOC)cc1 | -7% | 37* | 15 | 19 | -3% | nt
COc1cccc(CC(=O)NC2CCSc3ccccc32)c1 (stereo not given) | 1% | -5 | -16 | -16 | 34% | i
CCOc1nc(C)ccc1-c1noc(-c2ccccc2OC)n1 | 16% | -2 | 8 | -9 | -17% | i
COc1ccc(-n2c(-c3cccc(C)c3[N+](=O)[O-])n[nH]c2=S)cc1 | 0% | -12 | -57* | ? | 35% | i
COC(=O)c1ccc(CSc2nc3ccc(S(N)(=O)=O)cc3[nH]2)cc1 | 14% | -25 | 0 | -101* | ? | i
CC[C@]12c3[nH]c4ccc(Cl)cc4c3CCN1C(=O)[C@@H](CC(=O)NCc1ccco1)C[C@@H]2C(=O)N1CCN(C(=O)c2ccco2)CC1 | 7% | 7 | -12 | 10 | -24% | i
CC[n+]1c(/C=C/c2ccc(OC(C)=O)c(OC)c2)ccc2ccccc21 | nt | -13 | -9 | -85* | -6% | nt
COc1cccc(C2C3=C(N=c4s/c(=C\c5cccc(O)c5)c(=O)n42)c2ccccc2CC3)c1OC (stereo not given) | 0% | -14 | 6 | -57* | -1% | i
O=C(NCCN1CCc2ccccc2C1)C1CCN(S(=O)(=O)N2CCC3(CC2)OCCO3)CC1 | 5% | -31 | -60* | 30 | 8% | i
COc1ccccc1C(=O)NCC(=O)OC(C)C(=O)N1CCOCC1 (stereo not given) | -1% | -3 | 14 | -8 | 4% | i
CCCCOc1ccc(NC2=NC3(CCCCC3)N=C(N)N2)cc1 | -3% | 0 | -16 | -28 | -45% | i
CC1CCCN(C(=O)CN2CCC(c3nc4ccc(Cl)cc4[nH]3)CC2)C1 (stereo not given) | nt | 1 | -3 | 0 | -9% | i
O=c1c2ccccc2sn1-c1nccs1 | -4%[11.3 µM] | -9 | ? | -105* | -71% | ?
Cc1cnc(NC(=O)CSc2ccccc2)s1 | 10% | 19 | -13 | 9 | 7% | i
Fc1ccccc1NC(=S)NCc1ccccc1 | 3% | -3 | 5 | 19 | -3% | i
Cc1ccc(-c2nn(-c3ccccc3)cc2/C=N/O)cc1 | -31% | -6 | -53* | -81* | -19% | i
CCN(CC)CCn1c(NCc2ccco2)nc2ccccc21 | -6% | -26 | -16 | -9 | -25% | ?
SMILES | ATXN2 expr inh | DRD3 agonist | D3 antag | IL-1B inflam inh | Integrin act MD | ATXN viability
NC(=O)c1nsc(C(=O)N(c2ccccc2F)C(C(=O)NCc2ccccc2)c2ccc(O)cc2)c1N (stereo not given) | -15% | 4 | 33 | -102* | -8% | nt
COc1ccc(OCCCC(=O)Nc2cccnc2)cc1 | 5% | 9 | -90* | 6 | -19% | i
COc1ccc(-c2cc(C(F)(F)F)nc(S(=O)(=O)CCC(=O)N3CCOCC3)n2)cc1 | ? | -24 | -14 | -118* | -61% | ?
COC(=O)Cn1c(CCS(=O)(=O)c2ccc(Cl)cc2)nc2ccccc21 | 3% | -6 | -5 | 1 | -22% | i
CC(C)(CN1CCN(Cc2ccccc2)CC1)NS(=O)(=O)c1ccccc1 | -18% | -20 | -52* | -10 | -17% | i
COc1ccc(Cc2nnc(Nc3ccc(C)cc3)o2)cc1OC | nt | -5 | -6 | -24 | -9% | i
Cc1ccc2[nH]c(C(=O)N3CCC(C(N)=O)CC3)cc2c1 | 15% | 1 | 15 | 13 | -20% | ?
COc1cccc(/C=C2\SC(=S)N(CCC(=O)N3CCCCC3CCO)C2=O)c1 (stereo not given) | -1% | 1 | -14 | ? | -44% | i
CCc1nc2ccc(C(=O)NCCC(C)C)cn2c1N(C)Cc1nccs1 | -18% | -5 | -23 | -21 | nt | i
COc1ccc(CCC(=O)N2c3ccccc3N=C(c3ccc(C(F)(F)F)cc3)C2C(=O)NC(C)C)cc1 (stereo not given) | nt | 86* | 0 | 50 | nt | nt
COC(=O)Cc1c(CSc2ccccc2)oc2ccc(O)c(CN(C)C)c12 | -38% | 2 | 3 | -25 | -9% | i
Clc1cccc(CN2CCN(Cc3ccco3)CC2)c1 | -6% | -41 | -66* | 7 | ? | i
CC(C)(C)C(=O)Nc1ccc(Sc2ccc([N+](=O)[O-])cc2)cc1 | ? | -10 | 5 | -9 | 0% | ?
Cc1ccccc1-c1nc(S(=O)(=O)c2ccc(Cl)cc2)c(NCCN2CCOCC2)o1 | -13% | -24 | ? | -52* | 20% | i
COc1ccc(Nc2ccc(C(=O)O)cc2[N+](=O)[O-])cc1 | 2% | 0 | ? | 27 | 2% | i
CCC(O)(c1ccc(OC)cc1)C(CN1CCOCC1)c1ccccc1 (stereo not given) | -8% | -10 | -2 | 3 | ? | i
CN(NC(=O)C(C)(C)C)c1nc(-c2ccccc2)nnc1C(F)(F)F | -6% | 0 | 0 | 15 | 6% | i
C=CCn1c(-c2ccc(OC)cc2)csc1=Nc1c(C)n(C)n(-c2ccccc2)c1=O | -9% | 0 | -27 | -19 | 4% | i
Cc1[nH]c2ccccc2c1CCNC(=O)c1ccc2c(c1[N+](=O)[O-])C(=O)c1ccccc1C2=O | -10% | -16 | -85* | -103* | -53% | ?
CC1CC(C)CN(CC(=O)NC(c2ccccc2)c2ccccc2)C1 (stereo not given) | nt | -9 | -6 | -10 | -1% | ?
Cc1ccccc1N1CCN(C2CCCN(C(=O)c3cc(C(C)C)[nH]n3)C2)CC1 (stereo not given) | -17% | -22 | -13 | -18 | -8% | i
Clc1ccc(Sc2oc(/C=N/n3cnnc3)cc2Br)cc1 | 1% | -2 | -18 | 0 | 0% | i

Screening data (PubChem)
